# Only some compounds are listed: those with a hit (about 0.92% of all), similar ones and a draw of the others.
# RecA splice inh: inhibitors of M. tuberculosis RecA intein splicing; 290,000 tested, 0.75% active; P9WHJ3; cell-free RecA intein splicing, fluorescence; inhibition, % (concentration not given with the values); in the data active = inhibition above about 30%;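 note: 0% = vehicle wells and 100% = reference inhibitor control wells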
# Target sequence (P9WHJ3 whole entry, looked up, canonical isoform): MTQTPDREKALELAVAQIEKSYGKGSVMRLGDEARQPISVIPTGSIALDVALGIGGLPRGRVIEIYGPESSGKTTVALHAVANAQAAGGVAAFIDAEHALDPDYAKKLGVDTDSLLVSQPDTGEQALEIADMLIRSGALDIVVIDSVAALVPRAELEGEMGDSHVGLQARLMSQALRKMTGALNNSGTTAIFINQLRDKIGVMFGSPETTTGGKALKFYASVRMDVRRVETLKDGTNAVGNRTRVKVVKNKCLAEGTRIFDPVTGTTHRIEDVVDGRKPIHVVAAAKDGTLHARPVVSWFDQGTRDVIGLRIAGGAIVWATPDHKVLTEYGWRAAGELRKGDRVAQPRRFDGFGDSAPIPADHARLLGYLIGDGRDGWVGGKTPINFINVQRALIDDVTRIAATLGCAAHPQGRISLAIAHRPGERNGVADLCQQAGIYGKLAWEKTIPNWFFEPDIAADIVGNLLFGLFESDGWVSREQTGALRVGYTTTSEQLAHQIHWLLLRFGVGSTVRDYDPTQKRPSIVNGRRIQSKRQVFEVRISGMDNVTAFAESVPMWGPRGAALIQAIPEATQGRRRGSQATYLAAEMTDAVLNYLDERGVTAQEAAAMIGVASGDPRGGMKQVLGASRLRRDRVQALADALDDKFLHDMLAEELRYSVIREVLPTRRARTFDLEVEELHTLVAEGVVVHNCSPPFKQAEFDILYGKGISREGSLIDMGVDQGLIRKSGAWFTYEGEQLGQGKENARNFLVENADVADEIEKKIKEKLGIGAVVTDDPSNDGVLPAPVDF
# Mtb hypoxia inh: inhibitors of hypoxia-regulated fluorescent reporter in Mycobacterium tuberculosis. M. tuberculosis hypoxia-regulated fluorescent reporter, fluorescence. fluorescence inhibition, % (concentration not given with the values). 300,000 tested, 0.1% active; in the data active = fluorescence inhibition mostly above about 23%, no sharp cut-off; inactive = mostly below about 17%
# FadD28 FP inh: inhibitors of Mycobacterium tuberculosis FadD28 bisubstrate binding | FadD28 bisubstrate probe binding, fluorescence polarization | inhibition, % at 12.5 µM | 360,000 tested, 0.22% active; in the data active = inhibition above about 8.5%, passing the limit was not always enough
# UGM FP inh: inhibitors of M. tuberculosis UDP-galactopyranose mutase. 320,000 tested, 0.06% active. purified UGM, fluorescence polarization probe displacement. inhibition, % at 10 µM; in the data active = inhibition above about 10%, passing the limit was not always enough
# Rv3671c protease: inhibits the M. tuberculosis serine protease Rv3671c. P9WHR9. inhibition, % at 5.96 µM. 320,000 tested, 0.048% active; in the data active = inhibition above about 38%;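 note: extracellular domain of Rv3671c used as enzyme; 0% = enzyme with DMSO and 100% = no enzyme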
# * = called active by the depositor; i = inactive; . = not tested or not shown.
SMILES,RecA splice inh,Mtb hypoxia inh,FadD28 FP inh,UGM FP inh,Rv3671c protease
C=CCn1c(N=Cc2ccc(N(C)C)cc2)nc2ccccc21,.,5,.,.,.
CCOC(=O)c1c(NC(=O)CN2C(=O)N(C)C3(CCCCC3)C2=O)sc(C(=O)N(C)C)c1C,.,25*,-3,.,.
CC(=O)N(Cc1c(C)nn(-c2ccccc2)c1Cl)c1ccc(Cl)cc1,6,4,-19,-1,-5
O=C1C(Nc2ccccc2)=C(N2CCCCC2)C(=O)c2ccccc21,46*,-6,0,-1,-137
Cc1ccc(S(=O)(=O)N2[C@@H](c3cccc(Cl)c3)C(C(=O)O)=CC[C@H]2c2cccc(Cl)c2)cc1,.,.,14*,0,-10
CC1=NN(c2ccccc2)C(=O)/C1=C\c1cc(C)n(-c2ccccc2)c1C,0,16,0,2,-8
O=[N+]([O-])c1cccc(C=Nc2cccc3ccccc23)c1O,38*,.,-2,1,-6
COc1ccc(C(=O)NCCc2c[nH]c3ccccc23)cc1S(=O)(=O)N1CCCCC1C (stereo not given),.,2,62*,-1,-16
CCOc1ccc(C2C(C#N)=C(N)Oc3n[nH]c(C)c32)cc1OC(=O)C1CC1 (stereo not given),66*,14,-1,-1,4
C/C(=C\c1ccco1)C1C(C#N)=C(N)Oc2n[nH]c(-c3ccc(C)cc3)c21 (stereo not given),21,-2,-4,-1,-10
COc1cc(C(=O)Nc2cc(S(=O)(=O)N3CCOCC3)ccc2N2CCOCC2)ccc1OC(F)F,.,23*,-2,.,.
Nc1ccc2nc(CN3CCOCC3)[nH]c2c1,42*,1,0,1,6
CN1/C(=C\C=C2/SC(=S)N(CC(=O)O)C2=O)C(C)(C)c2ccccc21,.,62*,-53,-27,i
CN(N=C/C=C/c1ccccc1)C1=NS(=O)(=O)c2ccccc21,.,0,.,.,.
Cc1ccc2c(c1)C1C=CCC1C(C(=O)O)N2 (stereo not given),6,.,.,1,10
O=C(Nc1ncc([N+](=O)[O-])s1)c1ccc2c(c1)OCO2,31*,.,-1,4,-6
CCOC(=O)c1c(-c2ccc(C)s2)csc1NC(=O)c1cccs1,-4,9,17*,-2,-4
Oc1c(Br)cc(Br)cc1Br,.,9,-3,-1,1
O=S(=O)(C=Cc1ccccc1)Nc1cccc(S(=O)(=O)NC2=NCCC2)c1,.,-6,.,.,.
O=C(Oc1ccc2ccccc2c1)c1ccco1,35*,5,0,1,8
Cc1ccc(SCc2[nH]nc3c2C(C(C)C)C(C#N)=C(N)O3)cc1 (stereo not given),7,3,-1,0,2
COc1cc(OC)c(-c2c3cc(O)c(=O)cc-3oc3cc(O)c(O)cc23)cc1OC,.,.,39*,-9,-452
COCCCn1c(SCc2ccc(OC)cc2)nc2cc(OC)c(OC)cc2c1=N,1,3,21*,-1,11
Cc1onc(-c2ccccc2)c1-c1nc2cc(Cl)ccc2c(=O)o1,36*,.,-5,3,-6
Cc1nc2ccccc2c(=O)n1-c1cccc([N+](=O)[O-])c1,-1,12,-4,3,4
SMILES,RecA splice inh,Mtb hypoxia inh,FadD28 FP inh,UGM FP inh,Rv3671c protease
Nc1ccc(Oc2ncccn2)cc1,51*,0,1,-3,-4
CN1CCS/C1=C\C=C1/SC(=S)N(CC(=O)O)C1=O,.,47*,2,.,.
COc1ccc(N=CC2=C(Nc3ccc(OC)cc3)c3c(C)nn(-c4ccccn4)c3CC2)cc1,.,.,.,14*,-2
CCc1cccc2c(C(=O)CN3C(=O)NC(C)(c4cccc5ccccc45)C3=O)c[nH]c12 (stereo not given),4,1,19*,3,-77
N#Cc1ncc(-c2ccc3c(c2)OCCOCCOCCOCCOCCO3)nc1C#N,44*,11,-2,1,-3
CS(=O)(=O)c1ccc(-n2nnc3ccccc32)c([N+](=O)[O-])c1,-3,-13,-3,0,-2
Cc1cccc(N2C(=O)N3C4c5ccccc5OCC4C(c4ccccc4)[C@@]3(C)C2=O)c1 (stereo not given in full),.,-6,.,.,.
CCCSC(N)=NN=Cc1ccccc1O,.,12,.,.,.
O=C1c2cc(O)cc(O)c2C(=O)c2c1cc(O)c([C@@H](CO)CCO)c2O,2,.,20*,-1,0
CC(=NOCC(=O)OC(C)C(=O)Nc1ccc(C(N)=O)cc1)c1ccc2c(c1)OCO2 (stereo not given),.,8,.,.,.
